# Test results from PubChem BioAssay (NCI).
# Values joined by “and” are separate entries in the source; they are usually repeats but may differ in a detail not shown here. Identical values can stand only once. Compounds without any hit were thinned out: in the full panel of roughly 83,000, 20% have a hit.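 Cell lines were cultured in 96-well plates, exposed to a single compound concentration, and assessed for percent growth 48 hours later.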 Active and inactive are the calls of the source. The calls were made as follows: active = growth percent below 10; inactive = the rest.
# System: SF-268 CNS
# Test: NCI-60 one-dose screen, 48 h (100 = growth as untreated, 0 = no growth, -100 = all killed)
# Conditions: 10 µM unless noted
row,SMILES,growth
1,COc1ccc(C/C(C)=C(/c2ccc(OCCN3CCCC3)cc2)c2ccc(OC(=O)NCc3ccccc3)cc2)cc1,86.5% (inactive)
2,CCN(CC)CCOc1ccc(/C(=C(\Cl)c2ccccc2)c2ccccc2)cc1,62.8% (inactive) and 103% (inactive)
3,Cc1ccc(/C=C2\COc3ccc(O)c(O)c3C2=O)cc1,-37.6% (active)
4,COc1ccc2c(c1)oc1c(C)c3c(c(C)c12)C(=O)N(Nc1ccccc1)C3=O,100% (inactive)
5,CCC(=C(c1ccc(OCCCN(C)C)cc1)c1ccc(OCCCN(C)C)cc1)c1ccc(Cl)cc1,-78.3% (active)
6,CCOC(=O)c1c(-c2ccc(C)cc2)c(C#N)c(=O)n(-c2cccc(C(F)(F)F)c2)c1N,97% (inactive)
7,S=c1nc(CS)[nH]c2ccccc12,92.4% (inactive)
8,O=C(N/N=C/c1ccc(O)cc1O)c1cccc(Nc2ccnc(C(F)(F)F)c2)c1,11.8% (inactive)
9,CCN(CC)CCCN1C(=O)c2c(c(C)c3c(oc4cc(OC)ccc43)c2C)C1=O,101% (inactive)
10,Cc1ccc(NC(=O)c2ccc(CN3CCN(C)CC3)cc2)cc1Nc1nccc(-c2cccnc2)n1,104% (inactive) and 74.5% (inactive)
11,COc1cc(/C=C2/C=C(c3ccc(C(C)(C)C)cc3)N(CCc3ccc(S(N)(=O)=O)cc3)C2=O)cc(OC)c1OC,58.2% (inactive)
12,O=c1c(/C=C/c2ccco2)nnc2sc(Nc3ccc(Cl)cc3)nn12,103% (inactive)
13,Nc1[nH]nc(Nc2ccccc2)c1-c1nc2ccccc2s1,31% (inactive)
14,CCCCCCCCn1ccc2cc(NC(=O)CN3CCN(c4nc(C)cc(N5CCCCC5)n4)CC3)ccc21,93.3% (inactive)
15,CC/C(=C(/c1ccc(O)cc1)c1ccc(OCCN2CCCCCC2)cc1)c1ccc(Cl)cc1,63.4% (inactive)
16,C=C(C)[C@@H]1CC[C@]2(C(=O)N3CCN(C)CC3)CC[C@]3(C)[C@H](CC[C@@H]4[C@@]5(C)CC(CCCNC(C)=O)(CCCNC(C)=O)[C@H](OC(C)=O)C(C)(C)[C@@H]5CC[C@]43C)[C@@H]12,98.9% (inactive)
17,CCN(c1cc(-c2ccc(CN3CCC(/C=C/S(=O)(=O)c4ccccc4)CC3)cc2)cc(C(=O)NCc2c(C)cc(C)[nH]c2=O)c1C)C1CCOCC1,66.5% (inactive)
18,Nc1nc(N)c2c(n1)NC(c1ccc(Cl)cc1)CC(c1cccc(Nc3ccncc3)c1)=N2 (stereo not drawn),61.7% (inactive)
19,C=C(c1ccc(C(=O)O)cc1)c1cc2c(cc1C)C(C)(C)CCC2(C)C,90.2% (inactive) and 75.4% (inactive)

row,SMILES,growth
1,O=C1OCC2=C1C(c1cccc([N+](=O)[O-])c1)c1cc3c(cc1N2CCO)CCC3 (stereo not drawn),33.1% (inactive)
2,CCN(CC)/C([O-])=c1\cccc\c1=C1\N=C(c2ccccc2)N=C1[n+]1ccc(-c2ccccc2)cc1,102% (inactive)
3,Cc1nc(-n2[nH]c(=O)ccc2=O)sc1N=Nc1ccccc1,104% (inactive)
4,Cc1ccc(-c2nc3nc(-c4ccccc4)nc(N4CCCNCC4)c3o2)cc1,-26.3% (active)
5,O=C([C@H]1C[C@H]1c1ccc(S(F)(F)(F)(F)F)cc1)N1CCN(c2cc(Cl)ccc2C(F)(F)F)CC1,90.2% (inactive)
6,OB(O)c1ccsc1-c1nc2ccc3[nH]ncc3c2c2c1CCCC2,58.9% (inactive)
7,CC[C@]12CN3CCc4c([nH]c5ccccc45)[C@@](C(=O)OC)(c4cc5c(cc4OC)N(C)[C@H]4[C@@](O)(C(=O)OC)[C@H](OC(C)=O)[C@]6(CC)C=CCN7CC[C@]54[C@@H]76)CC(C3)[C@H]1O2 (stereo partly drawn),26.4% (inactive)
8,COC(=O)N/N=C/c1c[n+]([O-])c2ccccc2[n+]1[O-],106% (inactive)
9,Cn1ccnc1CN1CCSC(C(=O)Nc2ccccc2)C1 (stereo not drawn),95.1% (inactive)
10,CCNC(=O)Oc1ccc(/C(=C(/C)Cc2ccc(OC)cc2)c2ccc(OCCN(CC)CC)cc2)cc1,67.1% (inactive)
11,Cc1ccc(-c2nc(C#N)c(S(=O)(=O)N(C)C)o2)cc1,104% (inactive)
12,COCCn1cc(-c2nc(-c3cn(CCOC)c4ncccc34)cs2)c2ccccc21,83.3% (inactive)
13,Nc1nc2ccccc2c2c(=O)c3ccc(Cl)cc3sc12,95.2% (inactive)
14,CC[C@]1(O)CC2CN(CCc3c([nH]c4ccccc34)C(C(=O)OC)(c3cc4c(cc3OC)N(C=O)[C@H]3[C@@](O)(C(=O)OC)[C@H](OC(C)=O)[C@]5(CC)[C@@H]6C[C@@H]6CN6CC[C@]43[C@@H]65)C2)C1 (stereo partly drawn),15.3% (inactive)
15,CN1CCN(CCCN2c3ccccc3Sc3ccc(Cl)cc32)CC1,82.3% (inactive) and 88.2% (inactive)
16,Nc1ncc(-c2ccc3ncnc(N4CCc5ccc(Cl)cc54)c3c2)cc1C(F)(F)F,22.4% (inactive)
17,CC(C)(C)c1cc(NC(=O)Nc2ccc(-c3cn4c(n3)sc3cc(OCCN5CCOCC5)ccc34)cc2)no1,37.2% (inactive) and 22.8% (inactive)
18,CC1(Cc2ccccc2)CC2=C(C(=O)O1)C(c1ccccc1)NC(=O)N2 (stereo not drawn),110% (inactive)
19,COc1cc(C=O)ccc1Oc1ccc([N+](=O)[O-])cc1[N+](=O)[O-],102% (inactive)
